Laboratory results published in PubChem BioAssay.
Activity calls are given as the source filed them.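 The calls were made as follows, unless noted: active = fluorescence slope higher than the sample average by over 3 SD (cut at about -0.22 in these data, passing the limit was not always enough); inactive = the rest.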

Experiments:
[1] = inhibitors of TNFa-induced NFkB p65 translocation, primary screen, imaging, HUVEC, MLSMR starter and 10KST1 sets (AID 438;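 active = inhibition above 20% together with a positive visual image hit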;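 also: compound added about 3h40 before a 20 min TNFalpha stimulation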;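 as to inhibition: signal is the nuclear over cytoplasmic p65 intensity ratio per well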); conditions: HUVEC TNFa-induced p65 nuclear translocation; cell count: measured here: nuclei count (cytotoxicity indicator), at 2.08 µM; inhibition: at 2 µM, stronger effect = higher value, 0% TNFa-plus-vehicle, 100% no-TNFa wells
[2] = inhibitors of mutant huntingtin aggregation, primary screen, imaging, exon1htt(103Q)mCFP cells, high-content imaging (AID 483;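 active = visual image review flags a hit and inhibition of aggregation exceeds 20%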;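 also: compound exposure lasted 3 days before fixation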;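 as to nuclei count: percent of the per-plate median nuclei count of sample wells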); conditions: exon1htt(103Q)mCFP cell line, aggregate imaging, at 2 µM; inhibition of aggregation: stronger effect = higher value; nuclei count: measured here: cell count, toxicity
[3] = inhibitors of E-selectin induction by TNFa, primary screen, imaging, HUVEC, immunofluorescence, MLSMR starter and 10KST1 sets (AID 487;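 active = visually confirmed hit in the image check and inhibition above 20%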;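 as to inhibition: signal is fraction of cell area covered by stained E-selectin grains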;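 as to nuclei count: 100% = median nuclei count of all wells on the same plate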); conditions: HUVEC TNFalpha-induced E-selectin immunofluorescence imaging, at 2 µM; inhibition: stronger effect = higher value; nuclei count: measured here: cell number, toxicity
[4] = molecular target: Voltage-gated potassium channel subunit beta-2 (Rattus norvegicus) (UniProt P62483); assay: KvBeta enzyme negative modulators, primary screen, biochemical, NADPH fluorescence (AID 622); conditions: recombinant KvBeta, 4-cyanobenzaldehyde reduction, at 10 µM, stronger effect = higher value;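 also: slope of raw intensity against log time taken from 70 to 1610 s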
[5] = molecular target: Voltage-gated potassium channel subunit beta-2 (Rattus norvegicus) (UniProt P62483); assay: KvBeta positive modulators, primary screen, biochemical, NADPH fluorescence (AID 623;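 active = NADPH fluorescence slope more negative than the mean of all samples by about 3 SD, 99.7% confidence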;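 also: fluorescence intensity change per second fitted from 20 to 320 s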); conditions: Recombinant KvBeta, NADPH fluorescence decrease slope, 10 min; at 10 µM; stronger effect = lower value
[6] = molecular target: Alpha-2C adrenergic receptor (Homo sapiens) (UniProt P18825); assay: modulators of alpha2C/GIRK thallium flux, primary screen, cell-based, HEK293 alpha2C/GIRK1/2 (AID 624;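 active = fluorescence slope after compound addition differing from the mean of all screened samples at 99.7% confidence, in either direction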;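 also: slope of fluorescence ratio to pre-addition baseline per second over 15 to 24 s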); conditions: thallium flux BTC fluorescence, at 10 µM, actives lie on both sides
[7] = inhibitors of Sendai virus-induced IRF3 signaling, primary screen, TLR/RLR signaling modifier project, cell-based, Sendai virus stimulus, luciferase, 10K MLSCN set (AID 602276;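 active = inhibition at or above 50% at 10 µM; inactive = inhibition below 50%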;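 also: firefly luciferase from ISG56 promoter only with Renilla not read in this screen; 0% = Sendai virus plus DMSO and 100% = medium plus DMSO without virus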); conditions: HEK293 RL24 IRF3 luciferase reporter, at 10 µM, stronger effect = higher value
[8] = inhibitors of poly I:C-induced TLR3 signaling, primary screen, cell-based, poly I:C stimulus, luciferase, 10K MLSCN set (AID 602277;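 active = inhibition of the reporter signal at or above 50%; inactive = inhibition below 50%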); conditions: HEK293-TLR3 RL24 IRF3 luciferase reporter, at 10 µM, stronger effect = higher value

Chain of Voltage-gated potassium channel subunit beta-2 (Rattus norvegicus) (P62483 whole entry, looked up): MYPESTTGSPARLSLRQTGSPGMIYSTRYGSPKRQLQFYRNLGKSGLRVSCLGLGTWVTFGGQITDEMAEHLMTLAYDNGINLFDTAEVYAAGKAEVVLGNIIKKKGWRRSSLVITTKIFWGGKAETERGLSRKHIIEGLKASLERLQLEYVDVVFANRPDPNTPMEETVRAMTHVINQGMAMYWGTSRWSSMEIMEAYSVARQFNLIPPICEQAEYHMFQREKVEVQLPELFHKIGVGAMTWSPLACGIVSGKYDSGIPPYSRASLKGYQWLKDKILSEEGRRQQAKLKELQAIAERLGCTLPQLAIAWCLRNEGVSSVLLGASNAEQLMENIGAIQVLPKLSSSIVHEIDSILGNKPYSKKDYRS
Chain of Alpha-2C adrenergic receptor (Homo sapiens) (P18825 whole entry, looked up): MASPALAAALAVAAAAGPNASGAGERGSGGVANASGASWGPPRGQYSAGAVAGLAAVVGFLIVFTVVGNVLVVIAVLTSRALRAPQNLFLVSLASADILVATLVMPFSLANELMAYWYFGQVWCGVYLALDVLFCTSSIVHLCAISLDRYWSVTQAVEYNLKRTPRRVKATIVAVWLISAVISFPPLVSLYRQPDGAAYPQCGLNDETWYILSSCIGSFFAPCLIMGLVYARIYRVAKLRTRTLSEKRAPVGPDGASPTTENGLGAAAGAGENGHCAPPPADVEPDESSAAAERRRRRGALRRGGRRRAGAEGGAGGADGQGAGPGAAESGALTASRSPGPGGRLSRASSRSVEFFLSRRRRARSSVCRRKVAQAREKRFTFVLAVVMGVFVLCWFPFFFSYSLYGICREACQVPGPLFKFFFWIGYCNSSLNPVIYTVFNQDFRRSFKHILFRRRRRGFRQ

SMILES	cell count [1]	inhibition [1]	inhibition of aggregation [2]	nuclei count [2]	inhibition [3]	nuclei count [3]	fluorescence slope [4]	NADPH fluorescence slope [5]	slope [6]	inhibition [7]	inhibition [8]
O=S1(=O)C=C(Oc2ccc(F)cc2)c2ccccc21	377	-2.7% (inactive)	-8.6% (inactive)	108%	-0.9% (inactive)	111%	-0.321 (inactive)	-7.4e-05 (inactive)	0.00496 (inactive)	5.55% (inactive)	7.32% (inactive)
CC1(C)NC(=O)N(CC(O)CN2CCCC2)C1=O (centres undefined)	317	-4.8% (inactive)	4.1% (inactive)	85.6%	-48.6% (inactive)	72.8%	-0.543 (inactive)	4.5e-05 (inactive)	0.00702 (inactive)	6.37% (inactive)	-4.68% (inactive)
CCOC(=O)c1cccc(NC(=O)CNS(=O)(=O)c2cccs2)c1	445	6.8% (inactive)	-11.6% (inactive)	108%	-7.8% (inactive)	134%	-0.518 (inactive)	-4.4e-05 (inactive)	0.00596 (inactive)	-11.6% (inactive)	-10.2% (inactive)
CC(=O)Nc1ccc(S(=O)(=O)Nc2nc3ccccc3nc2N2CCCC2)cc1	369	3.2% (inactive)	10.6% (inactive)	106%	-42.3% (inactive)	128%	-0.593 (inactive)	2.1e-06 (inactive)	0.00326 (inactive)	20.8% (inactive)	21.3% (inactive)
COC(=O)[C@@H](NC(=O)NCc1ccccc1Cl)C(C)C	732	8.4% (inactive)	-23.1% (inactive)	100%	15.5% (inactive)	109%	-0.469 (inactive)	-2.9e-05 (inactive)	0.00402 (inactive)	4.11% (inactive)	32.6% (inactive)
O=C(CN1C(=O)CCSc2ccccc21)Nc1ccccc1	854	-4.1% (inactive)	-19.8% (inactive)	105%	-140% (inactive)	113%	-0.447 (inactive)	-0.000395 (inactive)	0.00731 (inactive)	-3.3% (inactive)	7.46% (inactive)
CCOCCn1c(CN2CCN(CC)CC2)nc2c1c(=O)n(C)c(=O)n2C	638	2.9% (inactive)	12.8% (inactive)	92.7%	-15.7% (inactive)	110%	-0.568 (inactive)	-2.7e-05 (inactive)	0.0075 (inactive)	4.19% (inactive)	33.7% (inactive)
COc1ccc(C2CC(c3ccc(Cl)cc3Cl)Nc3nc(N)nn32)cc1 (centres undefined)	578	2.3% (inactive)	-1.8% (inactive)	105%	-10.3% (inactive)	102%	-0.593 (inactive)	1.1e-05 (inactive)	0.00847 (inactive)	13.9% (inactive)	36.6% (inactive)
Cc1cccc(N2C(=O)CC(N3CCN(C(=O)c4ccccc4)CC3)C2=O)c1 (centres undefined)	408	19.1% (inactive)	1.1% (inactive)	106%	-12.6% (inactive)	118%	-0.412 (inactive)	-0.000104 (inactive)	0.00671 (inactive)	10.6% (inactive)	16.7% (inactive)
CCOC(=O)c1c(C)n(OCc2ccccc2)c2ccc3c(no[n+]3[O-])c12	437	4% (inactive)	2.1% (inactive)	104%	8.8% (inactive)	111%	-0.484 (inactive)	-1e-05 (inactive)	0.00638 (inactive)	2.55% (inactive)	13.2% (inactive)
COc1ccc(Br)cc1S(=O)(=O)N1CC(C)OC(C)C1 (centres undefined)	359	2.8% (inactive)	-12.3% (inactive)	94%	-42.7% (inactive)	104%	-0.429 (inactive)	3.8e-05 (inactive)	0.0065 (inactive)	-2.27% (inactive)	9.82% (inactive)
CCOc1ccccc1C(=O)Nc1cc(=O)n(C)c(=O)n1C	651	-0.8% (inactive)	6.8% (inactive)	95.8%	31% (inactive)	98.4%	-0.416 (inactive)	-4.9e-05 (inactive)	0.00585 (inactive)	14.8% (inactive)	39.7% (inactive)
Cc1nc2sc(C(c3cccs3)N3CCOCC3)c(O)n2n1 (centres undefined)	591	-0.3% (inactive)	-28.8% (inactive)	112%	-5.1% (inactive)	115%	-0.553 (inactive)	-4.2e-05 (inactive)	0.00703 (inactive)	9.99% (inactive)	32.1% (inactive)
COC(=O)C1=C(C)OC(N)=C(C#N)C1c1c(C)nn(-c2ccccc2)c1Cl (centres undefined)	798	3.8% (inactive)	12.3% (inactive)	107%	-33.5% (inactive)	126%	-0.524 (inactive)	1e-05 (inactive)	0.00643 (inactive)	-88.9% (inactive)	-11.8% (inactive)
